# Source: ChEMBL document CHEMBL2218924, “A broad activity screen in support of a chemogenomic map for kinase signalling research and drug discovery” (Biochem J, 2013)
# Legend:
# [1] = target: Tyrosine-protein kinase Fer (Homo sapiens) (UniProt P16591); settings: at 10 µM
# [2] = target: Tyrosine-protein kinase Fes/Fps (Homo sapiens) (UniProt P07332); settings: at 1 µM
# [3] = target: Tyrosine-protein kinase Fes/Fps (Homo sapiens) (UniProt P07332); settings: at 10 µM
# [4] = target: Tyrosine-protein kinase Fgr (Homo sapiens) (UniProt P09769); settings: at 1 µM
# [5] = target: Tyrosine-protein kinase Fgr (Homo sapiens) (UniProt P09769); settings: at 10 µM
# [6] = target: Vascular endothelial growth factor receptor 1 (Homo sapiens) (UniProt P17948); settings: at 1 µM
# [7] = target: Vascular endothelial growth factor receptor 1 (Homo sapiens) (UniProt P17948); settings: at 10 µM
# [8] = target: Receptor-type tyrosine-protein kinase FLT3 (Homo sapiens) (UniProt P36888); settings: at 1 µM
# [9] = target: Receptor-type tyrosine-protein kinase FLT3 (Homo sapiens) (UniProt P36888); settings: at 10 µM
# [10] = target: Vascular endothelial growth factor receptor 3 (Homo sapiens) (UniProt P35916); settings: at 1 µM
# [11] = target: Vascular endothelial growth factor receptor 3 (Homo sapiens) (UniProt P35916); settings: at 10 µM
# [12] = target: Macrophage colony-stimulating factor 1 receptor (Homo sapiens) (UniProt P07333); settings: at 1 µM
# [13] = target: Macrophage colony-stimulating factor 1 receptor (Homo sapiens) (UniProt P07333); settings: at 10 µM
# [14] = target: Tyrosine-protein kinase Fyn (Homo sapiens) (UniProt P06241); settings: at 1 µM
# [15] = target: Tyrosine-protein kinase Fyn (Homo sapiens) (UniProt P06241); settings: at 10 µM
# [16] = target: T1, Mitogen-activated protein kinase kinase kinase kinase 2 (Homo sapiens) (UniProt Q12851); settings: at 1 µM
# T1 sequence (whole entry): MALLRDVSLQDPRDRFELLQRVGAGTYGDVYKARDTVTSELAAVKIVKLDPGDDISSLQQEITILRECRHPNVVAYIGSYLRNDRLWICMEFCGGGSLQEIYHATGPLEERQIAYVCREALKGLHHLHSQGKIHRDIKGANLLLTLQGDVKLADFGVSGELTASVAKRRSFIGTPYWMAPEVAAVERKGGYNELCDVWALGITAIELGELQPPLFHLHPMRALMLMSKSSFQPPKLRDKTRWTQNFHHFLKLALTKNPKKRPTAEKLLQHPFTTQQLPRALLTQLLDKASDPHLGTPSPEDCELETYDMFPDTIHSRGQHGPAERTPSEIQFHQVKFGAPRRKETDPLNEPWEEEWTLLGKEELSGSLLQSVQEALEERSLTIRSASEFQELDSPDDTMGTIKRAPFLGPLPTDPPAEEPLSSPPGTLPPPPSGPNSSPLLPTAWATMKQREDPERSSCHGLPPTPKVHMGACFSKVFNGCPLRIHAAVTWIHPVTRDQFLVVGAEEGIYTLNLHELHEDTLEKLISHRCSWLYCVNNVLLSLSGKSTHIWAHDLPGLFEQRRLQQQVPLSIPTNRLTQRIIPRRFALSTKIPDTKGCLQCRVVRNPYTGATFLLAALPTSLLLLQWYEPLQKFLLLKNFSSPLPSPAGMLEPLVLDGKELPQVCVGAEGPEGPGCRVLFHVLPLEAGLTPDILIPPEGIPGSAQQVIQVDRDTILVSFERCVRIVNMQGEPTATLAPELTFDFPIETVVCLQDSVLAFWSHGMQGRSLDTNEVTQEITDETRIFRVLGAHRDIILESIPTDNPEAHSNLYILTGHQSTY
# [17] = target: T1, Mitogen-activated protein kinase kinase kinase kinase 2 (Homo sapiens); settings: at 10 µM
# [18] = target: G protein-coupled receptor kinase 5 (Homo sapiens) (UniProt P34947); settings: at 10 µM
# [19] = target: G protein-coupled receptor kinase 6 (Homo sapiens) (UniProt P43250); settings: at 10 µM
# [20] = target: T2, Rhodopsin kinase GRK7 (Homo sapiens) (UniProt Q8WTQ7); settings: at 1 µM
# T2 sequence (whole entry): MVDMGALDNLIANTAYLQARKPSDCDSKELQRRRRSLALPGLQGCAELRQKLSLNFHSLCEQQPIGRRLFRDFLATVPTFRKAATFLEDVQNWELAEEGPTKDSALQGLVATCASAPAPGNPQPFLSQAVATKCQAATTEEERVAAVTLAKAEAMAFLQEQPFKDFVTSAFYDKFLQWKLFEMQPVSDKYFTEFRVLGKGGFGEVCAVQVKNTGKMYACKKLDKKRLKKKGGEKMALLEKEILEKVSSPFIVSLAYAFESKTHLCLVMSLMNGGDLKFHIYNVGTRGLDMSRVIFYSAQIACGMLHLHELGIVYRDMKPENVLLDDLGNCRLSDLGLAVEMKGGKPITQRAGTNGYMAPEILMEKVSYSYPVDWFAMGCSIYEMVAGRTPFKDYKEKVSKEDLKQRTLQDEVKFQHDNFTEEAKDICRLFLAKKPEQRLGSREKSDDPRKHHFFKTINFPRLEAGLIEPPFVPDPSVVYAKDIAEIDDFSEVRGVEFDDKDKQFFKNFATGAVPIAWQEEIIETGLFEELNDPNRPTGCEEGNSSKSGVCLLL
# Chain of Vascular endothelial growth factor receptor 1 (Homo sapiens) (P17948 whole entry): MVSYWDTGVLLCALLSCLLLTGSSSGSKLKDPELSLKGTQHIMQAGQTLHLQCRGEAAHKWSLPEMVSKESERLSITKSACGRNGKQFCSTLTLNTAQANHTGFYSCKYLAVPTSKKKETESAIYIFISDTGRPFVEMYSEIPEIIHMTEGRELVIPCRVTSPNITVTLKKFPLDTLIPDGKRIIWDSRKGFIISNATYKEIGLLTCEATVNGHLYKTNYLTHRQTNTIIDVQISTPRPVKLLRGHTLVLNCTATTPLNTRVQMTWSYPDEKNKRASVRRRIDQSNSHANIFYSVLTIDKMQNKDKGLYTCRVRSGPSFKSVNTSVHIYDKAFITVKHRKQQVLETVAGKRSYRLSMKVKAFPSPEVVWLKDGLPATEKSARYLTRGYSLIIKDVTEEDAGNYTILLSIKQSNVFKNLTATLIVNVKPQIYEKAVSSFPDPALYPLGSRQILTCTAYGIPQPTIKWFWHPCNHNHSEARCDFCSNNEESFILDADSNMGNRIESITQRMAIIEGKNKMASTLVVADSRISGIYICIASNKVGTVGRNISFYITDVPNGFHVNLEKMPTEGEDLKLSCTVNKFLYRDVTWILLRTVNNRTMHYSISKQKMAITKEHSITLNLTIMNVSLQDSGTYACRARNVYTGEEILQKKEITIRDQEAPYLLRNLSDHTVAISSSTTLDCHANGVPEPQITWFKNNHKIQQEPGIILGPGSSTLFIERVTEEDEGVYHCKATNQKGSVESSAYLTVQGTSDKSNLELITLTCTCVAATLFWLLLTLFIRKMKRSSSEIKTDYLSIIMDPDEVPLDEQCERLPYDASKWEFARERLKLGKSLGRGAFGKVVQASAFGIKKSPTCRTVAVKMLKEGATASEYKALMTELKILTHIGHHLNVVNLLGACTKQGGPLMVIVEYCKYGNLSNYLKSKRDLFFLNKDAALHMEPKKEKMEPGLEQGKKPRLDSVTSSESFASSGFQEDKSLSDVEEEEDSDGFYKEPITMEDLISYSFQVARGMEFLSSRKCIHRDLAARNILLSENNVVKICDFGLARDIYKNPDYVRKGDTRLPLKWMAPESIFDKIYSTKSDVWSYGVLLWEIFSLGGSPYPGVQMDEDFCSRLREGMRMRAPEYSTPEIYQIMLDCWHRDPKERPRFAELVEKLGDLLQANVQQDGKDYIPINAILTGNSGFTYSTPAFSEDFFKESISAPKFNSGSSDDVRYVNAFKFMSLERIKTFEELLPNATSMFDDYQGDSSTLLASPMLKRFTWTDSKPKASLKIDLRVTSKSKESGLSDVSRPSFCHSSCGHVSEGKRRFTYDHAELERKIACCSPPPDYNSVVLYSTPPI
# Chain of G protein-coupled receptor kinase 5 (Homo sapiens) (P34947 whole entry, looked up): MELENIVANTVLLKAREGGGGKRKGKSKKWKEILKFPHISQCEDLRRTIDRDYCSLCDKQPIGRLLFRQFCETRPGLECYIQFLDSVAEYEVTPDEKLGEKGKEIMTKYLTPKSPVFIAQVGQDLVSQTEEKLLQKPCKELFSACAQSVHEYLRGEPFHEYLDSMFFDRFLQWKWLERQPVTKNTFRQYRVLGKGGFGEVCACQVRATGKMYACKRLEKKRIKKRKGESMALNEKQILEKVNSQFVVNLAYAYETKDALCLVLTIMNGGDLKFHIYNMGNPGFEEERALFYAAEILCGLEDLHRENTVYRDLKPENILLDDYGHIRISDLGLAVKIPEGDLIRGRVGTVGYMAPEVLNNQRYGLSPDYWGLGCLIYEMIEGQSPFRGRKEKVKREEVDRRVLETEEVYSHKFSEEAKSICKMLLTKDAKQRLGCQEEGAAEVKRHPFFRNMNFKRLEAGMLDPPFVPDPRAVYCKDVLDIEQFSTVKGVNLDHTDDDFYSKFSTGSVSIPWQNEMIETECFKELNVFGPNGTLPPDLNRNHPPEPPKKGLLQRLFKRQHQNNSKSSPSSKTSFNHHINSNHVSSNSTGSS
# Chain of Macrophage colony-stimulating factor 1 receptor (Homo sapiens) (P07333 whole entry): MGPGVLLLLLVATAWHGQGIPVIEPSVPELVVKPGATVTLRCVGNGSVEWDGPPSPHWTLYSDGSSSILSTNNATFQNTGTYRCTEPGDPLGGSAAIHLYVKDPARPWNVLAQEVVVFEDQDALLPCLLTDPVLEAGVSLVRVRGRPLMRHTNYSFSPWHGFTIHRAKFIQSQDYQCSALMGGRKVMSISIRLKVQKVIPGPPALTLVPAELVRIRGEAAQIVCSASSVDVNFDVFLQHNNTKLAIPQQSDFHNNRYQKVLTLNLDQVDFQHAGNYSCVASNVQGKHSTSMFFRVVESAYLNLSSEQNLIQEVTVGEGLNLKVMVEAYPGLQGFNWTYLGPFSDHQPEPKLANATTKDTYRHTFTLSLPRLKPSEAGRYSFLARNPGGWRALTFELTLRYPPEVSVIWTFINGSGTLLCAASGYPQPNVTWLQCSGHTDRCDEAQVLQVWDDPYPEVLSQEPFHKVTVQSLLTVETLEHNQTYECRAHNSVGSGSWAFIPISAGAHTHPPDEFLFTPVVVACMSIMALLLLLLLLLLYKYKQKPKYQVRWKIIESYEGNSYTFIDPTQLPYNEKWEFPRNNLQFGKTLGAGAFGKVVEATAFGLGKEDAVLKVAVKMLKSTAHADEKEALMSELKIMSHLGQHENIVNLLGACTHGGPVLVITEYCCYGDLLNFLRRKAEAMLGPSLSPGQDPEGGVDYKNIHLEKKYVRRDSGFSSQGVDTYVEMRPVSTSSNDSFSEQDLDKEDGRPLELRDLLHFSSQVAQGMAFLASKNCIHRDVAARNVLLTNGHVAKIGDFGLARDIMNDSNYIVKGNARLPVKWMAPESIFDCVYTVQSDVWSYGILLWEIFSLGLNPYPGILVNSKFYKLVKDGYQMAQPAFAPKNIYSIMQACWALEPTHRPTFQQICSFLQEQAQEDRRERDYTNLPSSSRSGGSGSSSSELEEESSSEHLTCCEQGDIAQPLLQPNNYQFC
# Chain of Tyrosine-protein kinase Fes/Fps (Homo sapiens) (P07332 whole entry): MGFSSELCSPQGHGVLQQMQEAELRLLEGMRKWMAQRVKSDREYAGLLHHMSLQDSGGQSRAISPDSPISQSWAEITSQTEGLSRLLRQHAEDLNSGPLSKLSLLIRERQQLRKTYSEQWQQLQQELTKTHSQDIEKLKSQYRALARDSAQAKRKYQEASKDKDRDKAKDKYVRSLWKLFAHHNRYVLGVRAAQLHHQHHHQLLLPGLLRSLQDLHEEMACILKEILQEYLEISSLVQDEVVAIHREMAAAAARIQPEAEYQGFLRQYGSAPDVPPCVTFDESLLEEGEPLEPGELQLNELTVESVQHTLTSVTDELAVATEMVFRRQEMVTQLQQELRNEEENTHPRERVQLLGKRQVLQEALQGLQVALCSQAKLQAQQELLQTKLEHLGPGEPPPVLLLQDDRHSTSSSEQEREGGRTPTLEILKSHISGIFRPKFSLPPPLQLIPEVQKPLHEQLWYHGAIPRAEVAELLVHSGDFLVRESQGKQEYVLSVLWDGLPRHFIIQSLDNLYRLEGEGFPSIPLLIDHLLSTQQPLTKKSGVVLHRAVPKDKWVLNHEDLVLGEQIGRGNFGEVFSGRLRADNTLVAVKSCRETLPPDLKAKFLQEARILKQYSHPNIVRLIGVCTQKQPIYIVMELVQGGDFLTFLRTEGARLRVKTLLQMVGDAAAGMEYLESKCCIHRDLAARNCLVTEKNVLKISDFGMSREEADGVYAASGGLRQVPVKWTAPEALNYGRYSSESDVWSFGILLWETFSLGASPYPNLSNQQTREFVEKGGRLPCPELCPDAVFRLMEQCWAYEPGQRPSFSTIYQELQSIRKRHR
# Chain of Tyrosine-protein kinase Fer (Homo sapiens) (P16591 whole entry, looked up): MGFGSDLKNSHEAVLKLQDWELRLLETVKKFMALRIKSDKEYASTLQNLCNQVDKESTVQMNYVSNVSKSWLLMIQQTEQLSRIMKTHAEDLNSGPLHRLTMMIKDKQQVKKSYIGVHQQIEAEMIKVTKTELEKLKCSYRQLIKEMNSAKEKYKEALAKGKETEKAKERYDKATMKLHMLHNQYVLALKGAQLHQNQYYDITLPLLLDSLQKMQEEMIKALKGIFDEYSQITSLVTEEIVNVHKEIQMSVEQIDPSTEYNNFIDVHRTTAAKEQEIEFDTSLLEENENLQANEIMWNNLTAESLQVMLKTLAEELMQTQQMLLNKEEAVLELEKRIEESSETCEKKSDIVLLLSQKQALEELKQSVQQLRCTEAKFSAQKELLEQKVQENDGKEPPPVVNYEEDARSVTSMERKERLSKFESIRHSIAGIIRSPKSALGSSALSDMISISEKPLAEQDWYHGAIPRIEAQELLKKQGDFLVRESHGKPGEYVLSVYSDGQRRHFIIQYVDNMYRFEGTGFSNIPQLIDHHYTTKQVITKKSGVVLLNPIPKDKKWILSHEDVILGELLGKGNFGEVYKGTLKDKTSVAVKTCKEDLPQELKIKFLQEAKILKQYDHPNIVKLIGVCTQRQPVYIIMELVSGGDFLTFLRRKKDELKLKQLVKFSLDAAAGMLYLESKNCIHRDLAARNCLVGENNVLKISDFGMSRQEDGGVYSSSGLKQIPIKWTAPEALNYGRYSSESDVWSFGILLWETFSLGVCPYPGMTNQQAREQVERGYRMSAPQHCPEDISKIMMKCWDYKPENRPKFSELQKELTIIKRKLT
# Chain of Tyrosine-protein kinase Fyn (Homo sapiens) (P06241 2-537 limits assumed): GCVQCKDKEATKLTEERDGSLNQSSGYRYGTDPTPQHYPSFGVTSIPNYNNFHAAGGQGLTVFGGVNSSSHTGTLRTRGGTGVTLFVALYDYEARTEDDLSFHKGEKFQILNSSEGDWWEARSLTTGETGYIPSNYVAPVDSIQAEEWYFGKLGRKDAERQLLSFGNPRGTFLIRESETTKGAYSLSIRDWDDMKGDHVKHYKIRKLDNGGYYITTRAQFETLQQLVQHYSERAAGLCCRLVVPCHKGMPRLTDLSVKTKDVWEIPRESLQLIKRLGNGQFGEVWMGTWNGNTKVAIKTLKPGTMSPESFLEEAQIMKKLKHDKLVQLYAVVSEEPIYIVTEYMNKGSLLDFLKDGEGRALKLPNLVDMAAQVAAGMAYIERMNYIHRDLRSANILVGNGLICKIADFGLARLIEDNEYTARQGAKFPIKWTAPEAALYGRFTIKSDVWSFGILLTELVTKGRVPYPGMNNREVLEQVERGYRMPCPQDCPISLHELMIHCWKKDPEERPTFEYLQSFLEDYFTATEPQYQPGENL
Structure (SMILES),residual activity [1],residual activity [2],residual activity [3],residual activity [4],residual activity [5],residual activity [6],residual activity [7],residual activity [8],residual activity [9],residual activity [10],residual activity [11],residual activity [12],residual activity [13],residual activity [14],residual activity [15],residual activity [16],residual activity [17],residual activity [18],residual activity [19],residual activity [20]
O=C1NC(=O)/C(=C\c2ccc3nccnc3c2)S1,94%,108%,85%,107%,89%,88%,78%,94%,76%,98%,70%,126%,112%,83%,79%,75%,26%,82%,79%,87%
CN(C)CCCn1cc(C2=C(c3c[nH]c4ccccc34)C(=O)NC2=O)c2ccccc21,81%,125%,14%,–,55%,–,–,–,–,–,–,50%,30%,102%,70%,75%,22%,9%,32%,58%
COc1cc2ncnc(Nc3ccc(NC(=O)c4ccccc4)cc3)c2cc1OC,94%,–,90%,71%,25%,101%,72%,97%,92%,76%,14%,84%,79%,100%,48%,–,70%,89%,94%,110%
Oc1ccc(-c2nc(-c3ccc(F)cc3)c(-c3ccncc3)[nH]2)cc1,93%,107%,99%,93%,40%,83%,26%,87%,85%,90%,29%,79%,58%,83%,27%,106%,87%,100%,97%,121%
Oc1c2ccccc2c2c3c(cccc13)N=N2,51%,34%,6%,75%,38%,26%,2%,6%,1%,2%,0%,36%,9%,60%,47%,16%,2%,63%,81%,71%
Cc1ccc(NC2=CC(=O)c3sc(C)nc3C2=O)cc1,96%,97%,104%,90%,109%,96%,91%,85%,81%,95%,84%,96%,79%,82%,93%,86%,–,99%,85%,84%
c1ccc2c(-c3ccncc3)c[nH]c2c1,97%,111%,72%,–,91%,85%,63%,107%,78%,91%,60%,110%,92%,89%,78%,86%,50%,97%,83%,96%
c1ccc(-c2n[nH]cc2-c2ccnc3ccccc23)nc1,–,107%,80%,90%,51%,36%,7%,48%,23%,37%,10%,71%,76%,94%,22%,43%,27%,103%,87%,93%
O=[N+]([O-])c1ccc(-c2nc(-c3ccc(F)cc3)c(-c3ccncc3)[nH]2)cc1,–,100%,116%,103%,96%,77%,46%,104%,90%,78%,71%,81%,54%,82%,70%,99%,91%,105%,94%,108%
CCN(CC)C(=O)c1ccc(Nc2nc(OCC3CCCCC3)c3nc[nH]c3n2)cc1,6%,61%,9%,55%,7%,33%,2%,5%,1%,0%,0%,1%,2%,35%,5%,33%,3%,–,–,97%
O=C1Nc2ccccc2/C1=C1/Nc2ccccc2/C1=N\OCCC(O)CO (stereo not drawn),35%,71%,48%,3%,3%,1%,0%,0%,0%,-1%,0%,1%,1%,-1%,2%,20%,4%,63%,72%,60%
COc1cc2ncc(-c3ccccc3)nc2cc1OC,99%,126%,87%,–,–,95%,67%,57%,16%,71%,17%,30%,7%,–,84%,96%,90%,–,91%,–
c1ccc(-c2n[nH]c3c2oc2ccccc23)cc1,–,–,–,–,49%,13%,1%,6%,0%,3%,1%,6%,1%,86%,51%,84%,30%,94%,86%,95%
Cc1cc(Nc2nc(-c3ccccc3)nc3ccccc23)n[nH]1,6%,58%,21%,18%,2%,0%,1%,2%,1%,0%,1%,4%,0%,2%,-2%,38%,6%,–,65%,55%
Nc1ccc2ncnc(NCCc3ccc(Oc4ccccc4)cc3)c2c1,84%,91%,87%,84%,–,54%,26%,33%,9%,15%,6%,72%,–,75%,66%,72%,68%,97%,95%,110%
